Hits are enriched below; roughly 21% of the tested compounds scored in any of these assays.
Pf growth 96h = P. falciparum growth inhibition at 96 hour, primary screen for plastid delayed-death inhibitors | Potency, µM (titrated, usually from 28.7 µM), inactives show at the top dose activity change, negative = inhibition, usual class: inhibitors | AID 504834 | P. falciparum luciferase reporter growth, 96 h | hit rate 6.9% among 320,000; also: potency is read from the fitted curve at half-maximal effect; % is scaled to controls: 0 for no effect and ±100 for the full control effect
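96 h incubation, 37 C, 5% CO2, of luciferase-reporter P. falciparum-infected RBCs (2% hematocrit, 0.05% parasitemia final) with test compounds; endpoint luminescence.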
Shiga toxin inh = blocks Shiga toxin action in Vero cells. hit rate 9.2% among 290,000. Vero cells, Shiga toxin protein synthesis inhibition reporter. inhibition, % at 38.7 µM. AID 2315; in the data active = inhibition mostly above about 28%, no sharp cut-off; inactive = mostly below about 43%; also: 0% is about no effect
CHX counter = counter-screen for Shiga toxin inhibitors: cycloheximide protein synthesis inhibition. AID 2314. cell reporter, cycloheximide protein synthesis inhibition counterscreen. hit rate 12% among 300,000. max response, %; in the data active = max response mostly above about 13%, no sharp cut-off; inactive = mostly below about 14%; also: read at 38.3 µM for the half of the compounds with a filed dose; 0% is about no effect
Pf growth 48h = inhibits P. falciparum growth in the first generation, 48 h. P. falciparum luciferase growth in erythrocytes, 48 h. Potency, µM (top dose mostly 28.7 µM), without a hit: at the top dose activity change, negative = inhibition, most hits filed as inhibitors. hit rate 5.9% among 310,000; also: potency is read from the fitted curve at half-maximal effect; % is scaled to controls: 0 for no effect and ±100 for the full control effect
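A one-generation exposure of luciferase-tagged malaria parasites in RPMI 1640/Albumax erythrocyte culture, 37 C and 5% CO2. Inhibition is inferred from decreased luminescence after adding detection reagent.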
Giardia FBPA inh = inhibitors of Giardia lamblia fructose-1,6-bisphosphate aldolase; A8B2U2; purified Giardia FBPA; Potency, µM (series often up to 59.6 µM), for inactives: at the highest dose activity, negative = inhibition, usual class: inhibitors; hit rate 0.71% among 290,000; also: potency is read from the fitted curve at half-maximal effect; % is scaled to controls: 0 for no effect and ±100 for the full control effect; nearly all actives have a fitted effect of over 55% in size
Target sequence (A8B2U2 whole entry, looked up): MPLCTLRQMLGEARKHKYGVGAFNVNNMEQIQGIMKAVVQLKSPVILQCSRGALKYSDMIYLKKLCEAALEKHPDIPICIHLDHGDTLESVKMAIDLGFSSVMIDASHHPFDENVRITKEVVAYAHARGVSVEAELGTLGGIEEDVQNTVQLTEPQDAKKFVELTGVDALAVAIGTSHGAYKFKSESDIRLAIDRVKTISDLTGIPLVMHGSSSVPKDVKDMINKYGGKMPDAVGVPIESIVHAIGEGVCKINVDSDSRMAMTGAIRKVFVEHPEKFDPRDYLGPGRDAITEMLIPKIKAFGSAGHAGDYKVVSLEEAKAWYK
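40 nM FBPA preincubated 10 min at RT with compound (up to 57.5 uM final), then substrate plus GAPDH/TPI/NAD/arsenate coupling and diaphorase/resazurin added. Fluorescence read after 20 min at RT, 525/598 nm.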
NS1 inh = blocks influenza NS1 protein function; Potency, µM (doses to about 46.1 µM), without a hit: at the highest dose activity, positive = more growth; hit rate 0.4% among 270,000; calls by dose curve; also: potency is read from the fitted curve at half-maximal effect; actives are rising curves; nearly all actives have a fitted effect of over 50% in size
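Compounds were scored for reversing the slow growth caused by influenza A NS1 in S. cerevisiae, measured by optical density at 600 nm. Assay medium contained 2% galactose at pH 6.0; NS1-free yeast of the same strain were the positive control.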
An asterisk follows results filed as active; ? = inconclusive; . = not tested or not shown; [ ] = another dose, or the depositor's remark. Unless noted, calls follow the shape of the dose curve; as a rule, active = well fitted curve in the direction sought with a large enough effect; inconclusive = small, poorly fitted or top-dose-only effect, or another doubt; inactive = no such curve, though single readings can be large; an effect the other way counts as inactive or inconclusive.

SMILES	Pf growth 96h	Shiga toxin inh	CHX counter	Pf growth 48h	Giardia FBPA inh	NS1 inh
O=[N+]([O-])c1ccc(NC2CCN(Cc3ccccc3)CC2)c2ccncc12	?	17.2	-6.5	1.65µM*	14.7%	-3.8%
CS(=O)(=O)N1CCC[C@@]2(CCN(Cc3ccc(C#N)cc3)C2)C1	.	.	.	.	1.2%	.
CN(C[C@@H](CC1CCCCC1)N(C[C@H](Cc1ccccc1)N(CCc1ccccc1)N=O)N=O)N=O	11.7µM*	-11.0	-3.1	?	-8.0%	8.4%
CCOC(=O)Cc1nnc(Nc2ccc(C)cc2)c2ccccc12	10.4µM*	29.1	2.0	-6.4%	2.5%	18.5%
CN(CCOc1ccc(Cl)cc1)C(=O)CN1C(=O)NC2(CCCC2)C1=O	-4.9%	.	.	-1.7%	.	.
CCC(C)[C@@H](CN(N=O)[C@@H](Cc1ccccc1)CN(C)N=O)N(CCc1ccccc1)N=O (stereo not given in full)	?	-2.7	-2.2	?	-13.2%	14.6%
O=c1c2ccccc2nc2c3ccccc3c(Cl)nn12	2.3%	10.6	1.2	43.1%	6.3%	4.7%
CCOC(=O)c1ccc(Nc2nnc(C)c3ccccc23)cc1	-1.2%	56.1*	20.3*	-12.4%	-4.2%	-39.9%
C(=C/c1ccnc2nc(SC/C=C/c3ccccc3)nn12)/c1ccccc1	14.7µM*	-9.1	0.9	?	0.0%	12.1%
CN(C)c1cccc(C(=O)OCCCC(=O)c2ccc(F)cc2)c1	12.4%	.	.	-17.7%	.	.
O=c1c(-c2ccccc2)c(O)nc2ccccn12	?	-10.6	-1.3	33.5%	-6.9%	1.1%
COc1cc(OC)c(-c2nc(-c3ccncc3)no2)cc1OC	28.4%	-6.8	9.1	78.4%	6.9%	-7.2%
CN(C)C(=O)c1ccc(NC(=O)CSc2nnc(-c3ccc4c(c3)OCO4)o2)cc1	?	.	.	0.9%	.	.
CC(C)CCNC(=O)c1cnn2c(C(F)(F)F)cc(-c3ccco3)nc12	9.28µM*	-21.8	-2.4	?	-14.7%	1.7%
CCOC(=O)c1c(C)nc2ccccn12	.	19.3	1.0	26.0%	-2.3%	-85.2%
COc1ccc2cc(-c3ccon3)ccc2c1	125.4%	107.1*	31.8*	-8.9%[0.00184 µM]	3.6%	-11.6%
Cc1ccc(NC(=O)Cc2nc(CSc3nnc(-c4ccc5c(c4)OCO5)o3)cs2)cc1	3.7µM*	98.0*	16.0	212.5%	-3.2%	-7.2%
Cc1cc(N/N=C/c2ccncc2)nc2ccccc12	?	49.5*	13.7	?	-8.9%	0.3%
COC(=O)CSc1nc2ccccn2c(=O)c1C=O	246.0%	45.9*	17.5*	298.4%	-5.3%	.
O=C1C(Cc2ccccc2)SC(=Nc2ccccc2)N1c1ccccc1 (stereo not given)	4.1%	-7.2	2.3	13.1µM*	1.2%	12.1%
O=C(NCc1ccco1)c1cnn2c(C(F)(F)F)cc(-c3ccccc3)nc12	-10.3%	9.2	0.8	13.1µM*	-10.1%	-2.4%
O=Cc1c(Sc2ccccc2)nc2ccccn2c1=O	7.38µM*	3.5	1.3	.	4.9%	-52.4%
Cc1cc(C)c(S(=O)(=O)Cc2ccccc2)c(OC(C)C)n1	10.4µM*	-3.4	-1.6	?	5.0%	-5.9%
CN(C[C@H](Cc1ccccc1)N(C[C@H](CC1CCCCC1)N(CCc1ccccc1)N=O)N=O)N=O	?	-7.8	0.6	-1.8%	-0.2%	1.4%
CCOC(=O)c1c(C2CCN(C(=O)OCC)CC2)nc2ccccn12	5.22µM*	3.8	-6.6	.	0.5%	-107.5%
SMILES	Pf growth 96h	Shiga toxin inh	CHX counter	Pf growth 48h	Giardia FBPA inh	NS1 inh
Cc1occc1-c1nc(-c2ccncc2)no1	12.6%	79.8*	33.6*	76.1%	4.6%	-0.1%
CN(C[C@H](Cc1ccccc1)N(C[C@H](Cc1ccccc1)N(CC1(c2ccccc2)CC1)N=O)N=O)N=O	10.4µM*	-17.2	1.1	?	-3.1%	8.1%
CCOC(=O)C(=NCCCN(C)C)NNc1cc(C(F)(F)F)ccc1Cl	32.1%	-4.3	-3.1	24.2%	?	.
O=c1c2ccccc2nc2c3ccccc3cnn12	96.4%	78.2*	40.4*	78.1%	1.5%	.
O=Cc1c(Sc2ccccn2)nc2ccccn2c1=O	?	9.1	-5.6	?	-3.8%	2.5%
O=c1c2ccccc2nc2ccccn12	21.7%	70.1*	41.5*	175.7%	-2.7%	.
Cc1ccc(-c2noc(-c3ccoc3C)n2)cc1	16.3%	83.3*	49.4*	156.2%	-6.5%	3.9%
CCNC(=O)/C(C#N)=C/c1c(N2CCN(c3ccccc3)CC2)nc2ccccn2c1=O	-16.7%	44.1*	28.8*	-12.9%	-13.5%	3.9%
CCOC(=O)N1CCN(c2nc3ccccn3c(=O)c2C=O)CC1	0.828µM*	-8.1	0.6	0.294µM*	5.7%	-1.8%
CC(C)OC(=O)c1nn2c(C(F)(F)F)cc(-c3ccco3)nc2c1Cl	13.1µM*	-7.3	0.7	8.4%	6.2%	0.0%
COCC(C)n1c(C)cc(C(=O)COC(=O)c2nc3nc(C)cc(C)n3n2)c1C (stereo not given)	.	-10.1	1.6	-6.0%	-11.0%	3.9%
COCC(C)n1c(C)cc(C(=O)COC(=O)c2ccc3ncsc3c2)c1C (stereo not given)	-17.6%	68.1*	24.3*	-3.1%	8.7%	3.3%
CC1C(=O)CC2C3(C)CCC2(C(C)C(=O)O)C(=O)C13 (stereo not given)	-8.7%	.	.	2.6%	.	.
CCC1COCCS(=O)(=O)N1Cc1ccc(F)cc1 (stereo not given)	76.3%	-3.5	-2.2	3.0%	10.6%	4.0%
CC1CCC2C(=O)N(c3ccc(NC4CCN(Cc5ccccc5)CC4)c([N+](=O)[O-])c3)C(=O)C2C1 (stereo not given)	18.1%	20.2	-1.2	11.7µM*	5.6%	.
O=C1C2CCCCC2C(=O)N1c1ccc(NC2CCN(Cc3ccccc3)CC2)c([N+](=O)[O-])c1 (stereo not given)	-8.1%	-3.3	-2.4	?	1.9%	.
CC(=O)c1c(C)[nH]c(C(=O)N(C)CC(=O)Nc2ccc(Cl)c(C(F)(F)F)c2)c1C	1.5%	-3.0	-1.3	-7.3%	.	12.9%
Cc1cc(N/N=C/c2cccc(Br)c2)nc2ccccc12	39.4%	23.8*	33.4*	?	-3.2%	-8.7%
C=CCC1C=CC(Oc2ccc(F)cc2C)C(CO)O1 (stereo not given)	.	.	.	.	1.7%[12.9 µM]	.
O=C(CNC(=O)c1ccc(Br)o1)NCC(=O)OCc1ccccc1	13.0%	.	.	?	.	.
O=C1NC(=Nc2ccccc2)SC1Cc1ccccc1 (stereo not given)	-3.2%	-13.2	1.1	68.7%	8.3%	12.4%
Cc1ccc(NC(=O)Cc2nc(CN(C)CC(=O)Nc3ccc(C)cc3)cs2)cc1	?	.	.	13.1µM*	.	.
O=c1[nH]c2ccccc2c2nc3ccccn3c12	-10.0%	50.6*	39.7*	17.4%	-7.8%	-165.1%
COc1cccc(COC(=O)C2CCN(C(=O)c3ccc(F)cc3)CC2)c1OC	-0.6%	.	.	?	.	.
Cc1occc1-c1nc(-c2ccccn2)no1	202.4%	67.9*	26.4*	451.5%	0.2%	-10.0%
